In the supplement of paper PMC12282887:
± gives the standard deviation of the averaged measurements.

What was measured:
Assay in all cases: promoter activity interaction Z-score (Lux/OD deviation from empty-vector control); higher = stronger promoter induction by the compound
[1] = tested on: E. coli BW25113 acrABp lux reporter
Procedure, shortened: (§1)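 At 37°C, E. coli BW25113 reporter cultures in 40 µl LB Lennox in 384-well plates were read for OD600 and luminescence every 30 min for 12 h. Windows were 0–8 h for wild type and 1–9 h for deletion strains, and wells under 10% of the median growth value were removed. The score is the Z-transformed residual of growth-normalised luminescence against a control fit.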

[2] = tested on: E. coli BW25113 micFp lux reporter
Procedure, shortened: as §1

[3] = tested on: E. coli BW25113 ompFp lux reporter
Procedure, shortened: as §1

[4] = tested on: E. coli BW25113 robp lux reporter
Procedure, shortened: as §1

[5] = tested on: E. coli BW25113 soxSp lux reporter
Procedure, shortened: as §1

[6] = tested on: E. coli BW25113 tolCp lux reporter
Procedure, shortened: as §1

[7] = 0.53 µg/ml, genetic background: wild type
[8] = 0.53 µg/ml, genetic background: ΔmarA
[9] = 0.53 µg/ml, genetic background: Δrob
[10] = 0.53 µg/ml, genetic background: ΔsoxS
[11] = 1.1 µg/ml, genetic background: wild type
[12] = 1.1 µg/ml, genetic background: ΔmarA
[13] = 1.1 µg/ml, genetic background: Δrob
[14] = 1.1 µg/ml, genetic background: ΔsoxS
[15] = 2.1 µg/ml, genetic background: wild type
[16] = 2.1 µg/ml, genetic background: ΔmarA
[17] = 2.1 µg/ml, genetic background: Δrob
[18] = 2.1 µg/ml, genetic background: ΔsoxS
[19] = 4.2 µg/ml, genetic background: wild type
[20] = 4.2 µg/ml, genetic background: ΔmarA
[21] = 4.2 µg/ml, genetic background: Δrob
[22] = 4.2 µg/ml, genetic background: ΔsoxS
[23] = 20 µg/ml, genetic background: wild type
[24] = 20 µg/ml, genetic background: ΔmarA
[25] = 20 µg/ml, genetic background: Δrob
[26] = 20 µg/ml, genetic background: ΔsoxS
[27] = 39.9 µg/ml, genetic background: wild type
[28] = 39.9 µg/ml, genetic background: ΔmarA
[29] = 39.9 µg/ml, genetic background: Δrob
[30] = 39.9 µg/ml, genetic background: ΔsoxS
[31] = 79.8 µg/ml, genetic background: wild type
[32] = 79.8 µg/ml, genetic background: ΔmarA
[33] = 79.8 µg/ml, genetic background: Δrob
[34] = 79.8 µg/ml, genetic background: ΔsoxS
[35] = 159.6 µg/ml, genetic background: wild type
[36] = 159.6 µg/ml, genetic background: ΔmarA

Q: Which results are given for Cc1onc(-c2ccccc2)c1C(=O)N[C@@H]1C(=O)N2[C@@H]1SC(C)(C)[C@@H]2C(=O)O [Oxacillin]?
A: promoter activity interaction Z-score [1, 7]: 0.053 ± 0.18; promoter activity interaction Z-score [1, 8]: -0.268 ± 0.44; promoter activity interaction Z-score [1, 9]: -0.0793 ± 0.23; promoter activity interaction Z-score [1, 10]: -0.33 ± 0.59; promoter activity interaction Z-score [1, 11]: 0.196 ± 0.12; promoter activity interaction Z-score [1, 12]: 1.12 ± 0.86; promoter activity interaction Z-score [1, 13]: 0.498 ± 0.18; promoter activity interaction Z-score [1, 14]: -0.172 ± 0.078; promoter activity interaction Z-score [1, 15]: 0.0571 ± 0.33; promoter activity interaction Z-score [1, 16]: 0.268 ± 0.39; promoter activity interaction Z-score [1, 17]: -0.074 ± 0.13; promoter activity interaction Z-score [1, 18]: 0.181 ± 0.15; promoter activity interaction Z-score [1, 19]: 0.273 ± 0.22; promoter activity interaction Z-score [1, 20]: 0.585 ± 0.21; promoter activity interaction Z-score [1, 21]: 0.529 ± 0.22; promoter activity interaction Z-score [1, 22]: 0.643 ± 0.31; promoter activity interaction Z-score [2, 7]: -0.0698 ± 0.15; promoter activity interaction Z-score [2, 8]: -0.00609 ± 0.034; promoter activity interaction Z-score [2, 9]: 0.0977 ± 0.018; promoter activity interaction Z-score [2, 10]: -0.311 ± 0.1; promoter activity interaction Z-score [2, 11]: 0.087 ± 0.12; promoter activity interaction Z-score [2, 12]: 0.0472 ± 0.028; promoter activity interaction Z-score [2, 13]: -0.0746 ± 0.027; promoter activity interaction Z-score [2, 14]: -0.46 ± 0.051; promoter activity interaction Z-score [2, 15]: -0.222 ± 0.18; promoter activity interaction Z-score [2, 16]: -0.0625 ± 0.059; promoter activity interaction Z-score [2, 17]: -0.00193 ± 0.23; promoter activity interaction Z-score [2, 18]: -0.245 ± 0.077; promoter activity interaction Z-score [2, 19]: -0.192 ± 0.041; promoter activity interaction Z-score [2, 20]: -0.163 ± 0.035; promoter activity interaction Z-score [2, 21]: -0.112 ± 0.052; promoter activity interaction Z-score [2, 22]: -0.2749 ± 0.002; promoter activity interaction Z-score [3, 7]: 0.23 ± 0.46; promoter activity interaction Z-score [3, 8]: -0.204 ± 0.21; promoter activity interaction Z-score [3, 9]: 0.703 ± 0.91; promoter activity interaction Z-score [3, 10]: 0.0892 ± 0.53; promoter activity interaction Z-score [3, 11]: 0.678 ± 0.061; promoter activity interaction Z-score [3, 12]: 0.797 ± 0.28; promoter activity interaction Z-score [3, 13]: 1.14 ± 0.72; promoter activity interaction Z-score [3, 14]: -0.107 ± 0.53; promoter activity interaction Z-score [3, 15]: 0.461 ± 0.27; promoter activity interaction Z-score [3, 16]: 0.0383 ± 0.29; promoter activity interaction Z-score [3, 17]: 0.0292 ± 0.36; promoter activity interaction Z-score [3, 18]: 0.0474 ± 0.046; promoter activity interaction Z-score [3, 19]: 1.42 ± 0.14; promoter activity interaction Z-score [3, 20]: 1.05 ± 0.48; promoter activity interaction Z-score [3, 21]: 0.898 ± 0.69; promoter activity interaction Z-score [3, 22]: 0.846 ± 0.19; promoter activity interaction Z-score [4, 7]: 0.088 ± 0.58; promoter activity interaction Z-score [4, 8]: -0.319 ± 0.36; promoter activity interaction Z-score [4, 9]: 0.652 ± 0.036; promoter activity interaction Z-score [4, 10]: 0.106 ± 0.47; promoter activity interaction Z-score [4, 11]: 0.612 ± 0.26; promoter activity interaction Z-score [4, 12]: 0.925 ± 0.46; promoter activity interaction Z-score [4, 13]: 0.609 ± 0.17; promoter activity interaction Z-score [4, 14]: 0.778 ± 0.55; promoter activity interaction Z-score [4, 15]: 0.467 ± 0.023; promoter activity interaction Z-score [4, 16]: -0.206 ± 0.25; promoter activity interaction Z-score [4, 17]: 0.275 ± 0.38; promoter activity interaction Z-score [4, 18]: 0.757 ± 0.4; promoter activity interaction Z-score [4, 19]: 0.385 ± 0.34; promoter activity interaction Z-score [4, 20]: 1.01 ± 0.081; promoter activity interaction Z-score [4, 21]: 0.222 ± 0.11; promoter activity interaction Z-score [4, 22]: 1.08 ± 0.62; promoter activity interaction Z-score [5, 7]: -0.0338 ± 0.24; promoter activity interaction Z-score [5, 8]: -0.139 ± 0.028; promoter activity interaction Z-score [5, 9]: -0.137 ± 0.026; promoter activity interaction Z-score [5, 10]: 0.0469 ± 0.46; promoter activity interaction Z-score [5, 11]: 0.0426 ± 0.12; promoter activity interaction Z-score [5, 12]: 0.0745 ± 0.03; promoter activity interaction Z-score [5, 13]: -0.157 ± 0.17; promoter activity interaction Z-score [5, 14]: -0.0373 ± 0.73; promoter activity interaction Z-score [5, 15]: 0.0115 ± 0.12; promoter activity interaction Z-score [5, 16]: -0.148 ± 0.13; promoter activity interaction Z-score [5, 17]: -0.0916 ± 0.13; promoter activity interaction Z-score [5, 18]: 0.0598 ± 0.27; promoter activity interaction Z-score [5, 19]: -0.0461 ± 0.098; promoter activity interaction Z-score [5, 20]: -0.0772 ± 0.096; promoter activity interaction Z-score [5, 21]: -0.0369 ± 0.08; promoter activity interaction Z-score [5, 22]: 0.0279 ± 0.51; promoter activity interaction Z-score [6, 7]: -0.367 ± 0.24; promoter activity interaction Z-score [6, 8]: -0.79 ± 0.24; promoter activity interaction Z-score [6, 9]: -0.414 ± 0.28; promoter activity interaction Z-score [6, 10]: -0.864 ± 0.42; promoter activity interaction Z-score [6, 11]: 0.453 ± 0.31; promoter activity interaction Z-score [6, 12]: 0.956 ± 0.37; promoter activity interaction Z-score [6, 13]: 0.349 ± 0.2; promoter activity interaction Z-score [6, 14]: -0.174 ± 0.0082; promoter activity interaction Z-score [6, 15]: -0.798 ± 0.98; promoter activity interaction Z-score [6, 16]: -0.615 ± 0.57; promoter activity interaction Z-score [6, 17]: -0.016 ± 0.46; promoter activity interaction Z-score [6, 18]: -0.0987 ± 0.39; promoter activity interaction Z-score [6, 19]: -0.558 ± 0.11; promoter activity interaction Z-score [6, 20]: -0.589 ± 0.39; promoter activity interaction Z-score [6, 21]: -0.155 ± 0.7; promoter activity interaction Z-score [6, 22]: -0.224 ± 1.2

Q: Which “promoter activity interaction Z-score” value [1, 23] does the source give for NC[C@H](O)c1ccc(O)c(O)c1 [Noradrenalin] here?
A: 0.191 ± 0.043

Q: What about the “promoter activity interaction Z-score” value [1, 24] of the same compound?
A: 0.362 ± 0.59

Q: What about the “promoter activity interaction Z-score” value [1, 25] of the same compound?
A: 0.47 ± 0.3

Q: What about the “promoter activity interaction Z-score” value [1, 26] of the same compound?
A: 0.122 ± 0.4

Q: And the “promoter activity interaction Z-score” value [1, 27]?
A: 0.0636 ± 0.28

Q: What about the “promoter activity interaction Z-score” value [1, 28] of the same compound?
A: 0.359 ± 0.28

Q: And the “promoter activity interaction Z-score” value [1, 29]?
A: 0.344 ± 0.66

Q: What about the “promoter activity interaction Z-score” value [1, 30] of the same compound?
A: 0.23 ± 0.37

Q: And the “promoter activity interaction Z-score” value [1, 31]?
A: 0.335 ± 0.023

Q: And the “promoter activity interaction Z-score” value [1, 32]?
A: -0.978 ± 0.27

Q: And the “promoter activity interaction Z-score” value [1, 33]?
A: 0.541 ± 0.3

Q: What about the “promoter activity interaction Z-score” value [1, 34] of the same compound?
A: 0.0112 ± 0.031

Q: And the “promoter activity interaction Z-score” value [1, 35]?
A: 0.208 ± 0.26

Q: What about the “promoter activity interaction Z-score” value [1, 36] of the same compound?
A: 0.422 ± 0.39

Q: What about the “promoter activity interaction Z-score” value ([1]; 159.6 µg/ml, genetic background: Δrob) of the same compound?
A: 0.664 ± 0.6

Q: And the “promoter activity interaction Z-score” value ([1]; 159.6 µg/ml, genetic background: ΔsoxS)?
A: 0.626 ± 0.16

Q: And the “promoter activity interaction Z-score” value [2, 23]?
A: -0.0178 ± 0.045

Q: What about the “promoter activity interaction Z-score” value [2, 24] of the same compound?
A: 0.0504 ± 0.056

Q: And the “promoter activity interaction Z-score” value [2, 25]?
A: -0.0409 ± 0.027

Q: And the “promoter activity interaction Z-score” value [2, 26]?
A: 0.0398 ± 0.17

Q: And the “promoter activity interaction Z-score” value [2, 27]?
A: -0.101 ± 0.2

Q: What about the “promoter activity interaction Z-score” value [2, 28] of the same compound?
A: -0.00878 ± 0.065

Q: And the “promoter activity interaction Z-score” value [2, 29]?
A: -0.0156 ± 0.16

Q: And the “promoter activity interaction Z-score” value [2, 30]?
A: -0.114 ± 0.0037

Q: What about the “promoter activity interaction Z-score” value [2, 31] of the same compound?
A: 0.00145 ± 0.18

Q: And the “promoter activity interaction Z-score” value [2, 32]?
A: -0.0653 ± 0.027

Q: What about the “promoter activity interaction Z-score” value [2, 33] of the same compound?
A: -0.14 ± 0.2

Q: And the “promoter activity interaction Z-score” value [2, 34]?
A: 0.0484 ± 0.0015

Q: What about the “promoter activity interaction Z-score” value [2, 35] of the same compound?
A: -0.129 ± 0.14

Q: And the “promoter activity interaction Z-score” value [2, 36]?
A: -0.17 ± 0.03
